We go through 36 molecules from PubChem BioAssay.

This assay is described as follows: small-molecule microarray binders of probe aLefty2, primary screen, biochemical, biotinylated probe, 635/667 nm fluorescence (AID 1094).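 Also: score merges spot fluorescence near 667 nm with spot signal-to-noise ratio.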 The conditions noted are these: higher = more signal.
The molecule `COc1ccc(C(O)C2C=CC3C(=O)N(c4ccccc4)C(=O)C3N2Nc2ccc(C#N)cc2)c2ccccc12` (stereo unspecified) returned a composite z-score of 0.397.
The result for `COCCOC(=O)N1C(=O)[C@@]2(c3ccccc31)[C@H](C(=O)N1CCN(c3ncccn3)CC1)[C@H]1C(=O)O[C@H](c3ccccc3)[C@H](c3ccccc3)N1[C@@H]2c1ccc(OCCO)cc1` reads 0.309; that for `CC=CC(O)C1C=CC2C(=O)N(c3ccccc3)C(=O)C2N1Nc1ccccc1` (stereo unspecified), 0.209; that for `Cc1ccc(S[C@]2(C(=O)NCC(F)(F)F)CC(=O)N(Cc3ccccc3)[C@@H]2c2ccc(CO)cc2)cc1`, -0.137.
The result for `[N-]=[N+]=Nc1ccccc1C[C@@]1(C(=O)O)N=C(c2ccc(OCCCO)cc2)O[C@@H]1c1ccccc1` reads 0.0917; that for `COCCCNC(=O)[C@]1(Cc2ccccc2CN=[N+]=[N-])N=C(c2ccc(OCCCO)cc2)O[C@@H]1c1ccccc1`, -0.0819.
For `CC(C)OC(=O)CC(=O)CC(O)c1cccc(C#N)c1` (stereo unspecified) the value was 0.237; for `CCCC=C(CCC)[C@@H](NP(=O)(c1ccccc1)c1ccccc1)c1ccc(C(F)(F)F)cc1`, 0.0593; for `CCCN1C(=O)[C@]2(Cc3ccccc3)N=C(c3ccc(OCCCO)cc3)O[C@@H]2c2ccccc21`, -0.0159.
For the molecule `C[C@]12C(=O)N(CCCCCCO)[C@@H]3C(=O)N(c4ccc(Cl)cc4)CC=CC31O[C@@H]1/C=C\CCCOC(=O)C12` (stereo partly specified), the composite z-score is -0.0665.
For `COCCOC(=O)N1C(=O)[C@@]2(c3ccccc31)[C@H](c1ccc(OCCO)cc1)N1[C@H](c3ccccc3)[C@H](c3ccccc3)OC(=O)[C@H]1[C@@H]2C(=O)Nc1nc2ccccc2s1` the value was 0.0305; for `C=CCN1Cc2ccccc2C[C@@]2(N=C(c3ccc(OCCCO)cc3)O[C@H]2c2ccccc2)C1=O`, -0.051.
The result for `CN(C)CCCCNC(=O)[C@H]1C[C@H]2C(=O)N3CCC[C@H]3C(=O)N2[C@H]1c1ccc(O)cc1` reads -0.234; that for `COC1(C)CN(Cc2ccccc2Br)[C@H](/C=C/c2ccccc2)[C@H](Cc2ccccc2)O1` (stereo partly specified), -0.231.
The result for `COc1cc(OC)c(C(O)C2C=CC3C(=O)N(c4ccccc4)C(=O)C3N2Nc2ccc(C#N)cc2)cc1Br` (stereo unspecified) reads 0.929.
Molecule `O=C(O)[C@]1(Cc2ccccc2)N=C(c2ccc(OCCCO)cc2)O[C@@H]1c1ccccc1` had a composite z-score of -0.143.
The result for `O=C1c2ccccc2[C@@]2(Cc3ccccc3N(C3CC3)C2=O)[C@H](c2ccc(CO)cc2)N1C1CCCCC1` reads -0.17.
For `COCCOC(=O)N1C(=O)[C@@]2(c3cc(C#CCC(C(=O)OC)C(=O)OC)ccc31)[C@H](c1ccc(OCCO)cc1)N1[C@H](c3ccccc3)[C@H](c3ccccc3)OC(=O)[C@H]1[C@@H]2C(=O)N1CCN(c2ncccn2)CC1` the value was 0.0112; for `O=C1O[C@@H](c2ccccc2)[C@@H](c2ccccc2)N2[C@@H](c3ccccc3OCCO)[C@]3(C(=O)Nc4ccc(C#CCCO)cc43)[C@@H](C(=O)N3CCN(c4ncccn4)CC3)[C@H]12`, -0.0708.
For `COc1cc(CO)cc(I)c1O[C@H]1C=C(C(=O)NCCO)C[C@@H](N(CC2CCCCC2)C(=O)c2ccc(C(F)(F)F)cc2)[C@@H]1O` the value was -0.166.
`Cc1c(NC(=O)/C(C#N)=C/C=C/c2ccccc2[N+](=O)[O-])c(=O)n(-c2ccccc2)n1C` had a composite z-score of -0.0124.
For `CCC[C@@H]1C[C@@]1(CCC)[C@@H](NP(=O)(c1ccccc1)c1ccccc1)c1ccc(Cl)cc1`, the composite z-score is -0.0703.
The result for `C=CCN1C(=O)[C@]2(CC=C)N=C(c3ccc(OCCCO)cc3)O[C@@H]2c2ccccc21` reads 0.266; that for `O=C1c2ccccc2[C@](Cc2ccccc2I)(C(=O)NCCN2CCOCC2)[C@H](c2ccc(CO)cc2)N1Cc1ccccc1`, 0.182; that for `COC(=O)[C@@]1(Cc2ccc(F)cc2)[C@H]2c3cc(C(=O)N4CCCC4)n(CCc4c[nH]c5ccc(OC)cc45)c3C[C@H]2CN1C(=O)c1ccccc1`, 0.957.
The result for `O=C1c2ccccc2[C@](Cc2ccccc2I)(C(=O)NCc2ccccc2)[C@H](c2ccc(CO)cc2)N1C1CCCCC1` reads 0.117; that for `COCC(=C=CC[C@H](O)c1cccc(OCCO)c1)C[C@H](O)c1ccccn1`, -0.166.
The result for `CN1C2C=C(CCCO)C(C3C(=O)N(C(N)=O)C(=O)C32)C1c1cccs1` (stereo unspecified) reads 0.89.
In the case of `CN(C)CCCNC(=O)[C@@H]1c2ccccc2C(=O)N(Cc2ccc(OC(F)(F)F)cc2)[C@H]1c1ccc(CO)cc1`, the composite z-score is -0.0654.
`CC(C)(C)OC(=O)CC[C@]1(C(=O)NCCN2CCOCC2)N=C(c2ccc(OCCCO)cc2)O[C@H]1c1ccccc1`: the composite z-score was -0.007.
For `CC(C)CNC(=O)[C@@H]1c2ccccc2C(=O)N(Cc2cc(F)cc(C(F)(F)F)c2)[C@H]1c1ccc(CO)cc1` the value was 0.188; for `C=C(/C(=C/C[C@@H](OC(=O)c1ccncc1)c1ccc(OCCO)cc1)c1cc(C(=O)OC)ccc1OC)C(C)C`, -0.317; for `C=C(CCCC)/C(=C/C[C@@H](OC(=O)c1ccncc1)c1cccc(OCCO)c1)c1cnc2ccccc2c1`, 0.0113.
Regarding `C=CCOC(=O)[C@H]1[C@@H]2C(=O)O[C@@H](c3ccccc3)[C@@H](c3ccccc3)N2[C@@H](c2ccc(OCCOC(=O)[C@H]3C[C@H]4C(=O)N[C@@H](Cc5ccccc5)C(=O)N4[C@H]3c3cccc(OCCO)c3)cc2)[C@]12C(=O)Nc1ccc(I)cc12`, the composite z-score was -0.185.
The result for `Cc1ccc(S[C@]2(C(=O)NC3CC3)CC(=O)N(Cc3ccccc3Cl)[C@@H]2c2ccc(CO)cc2I)cc1` reads 0.0448.
For `C[C@@H]1ON(c2ccc(C(=O)OC(C)(C)C)cc2)[C@H](c2ccc(Br)cc2)[C@H]1C(=O)N1C(=O)OC[C@H]1Cc1ccccc1` the value was 0.149.
